# A number with no mark means an inactive call. Calls come from the whole dose curve; as a rule, active = well fitted curve in the direction sought with a large enough effect in the repeat runs; inconclusive = weak or mixed curves; inactive = flat fitted curve, though single readings scatter.
# Experiment: qHTS assay to test for compound auto fluorescence at 460 nm (blue) in HEK293 cells (AID 720678)
# Conditions: blue autofluorescence 405/460 nm; series mostly up to 91.3 µM; fluorescence, % of triamterene: at the top concentration
# Source text: National Center for Advancing Translational Sciences [NCATS]
# NIH Chemical Genomics Center [NCGC]
# U.S. Environmental Protection Agency [EPA]
# National Institutes of Environmental Health Sciences [NIEHS]
# National Toxicology Program [NTP]
# U.S. Food and Drug Administration [FDA]
# Compound auto fluorescence often interferes with screening of the compound library against various biological targets and signaling pathways. Some of these compounds may have fluorophoric properties. Such properties may interfere with the assay outputs resulting in false positives and/or negatives. To decrease such complications and ensure the compound activities are relevant in terms of biological response, the Tox21 10K compound library was screened for auto fluorescence.
# From the fluorophores used as reporter signals in our screening assays, the auto fluorescence equivalencies of compounds against three fluorophores have been evaluated: Triamterene, Fluorescein and Rose Bengal sodium for blue, green and red fluorescence, respectively. The fluorescence intensities were measured using Excitation/Emission wavelengths at 405/460nm, 485/535nm and 540/590nm for blue, green and red labels, respectively. This assay includes the blue fluorescence data.
# Tox21 Assay Protocol Summary:
# 2,000 HEK293 cells in 5 uL of culture medium containing 10% dialyzed FBS per well were dispensed into black wall/clear bottom 1536-well plates using a Multidrop Combi Dispenser (Thermo Scientific). The assay plates were incubated for 4-5 hr at 37C to allow cell attachment to the well bottom, followed by the transfer of 23 nL compound or DMSO vehicle by a pintool work station (Kalypsys, San Diego, CA). After the assay plates were incubated overnight at 37C and 5% CO2, fluorescence intensities in the assay plates were measured by an Envision (PerkinElmer, Shelton, CT) plate reader using three labels for measuring blue, green and red fluorescence at […] 460, 535 and 590nm respectively.
# % is set by controls: 0 for no effect and ±100 for the full control effect.
row,SMILES,"fluorescence, % of triamterene"
1,Oc1ccccc1Cc1ccccc1O,-0.0612%
2,CCCCOC(=O)C(=O)OCCCC,-0.0888%
3,CCN(Cc1cccc(S(=O)(=O)O)c1)c1ccccc1,0.26%
4,C=CCCCCCCCCCCC,-0.171% [at 3.72 µM]
5,CCCCCCCCCCCCCC(=O)OC,-0.348%
6,CNC(=O)C(c1ccccc1)c1ccccc1,0.12%
7,CCc1nccnc1C,0.173%
8,CCCCCC1Nc2cc(C(F)(F)F)c(S(N)(=O)=O)cc2S(=O)(=O)N1 (stereo not given),0.121% [at 46 µM]
9,Cc1nc2ccccc2c(=O)o1,0.214%
10,O=C(Nc1cccc(C2=NCCN2)c1)Nc1cccc(C2=NCCN2)c1,-0.336% [at 46 µM]
11,CCN(CCO)c1cccc(C)c1,0.0059%
12,COc1cc2c3cc1Oc1cc(ccc1O)C[C@@H]1c4c(cc(OC)c(O)c4Oc4ccc(cc4)C[C@@H]3N(C)CC2)CC[N+]1(C)C,-0.366% [at 46 µM]
13,CO/N=C(/C(=O)N[C@@H]1C(=O)N2C(C(=O)O)=C(Cn3nnc(C)n3)CS[C@H]12)c1csc(N)n1,-0.06% [at 46 µM]
14,CO[Si](CCCCl)(OC)OC,-0.344%
15,CC(=O)c1ccc2c(c1)CCCC2,0.0065%
16,C=CCOc1c(Br)cc(Br)cc1Br,-0.0398%
17,CCOC(=O)CC#N,0.114%
18,CCC(=O)c1ccc(O)cc1,0.0007% [at 46 µM]
19,NS(=O)(=O)c1ccccc1OC(F)(F)F,0.061%
20,CN[C@@H]1[C@H](O)[C@H](NC)[C@H]2O[C@@]3(O)C(=O)C[C@@H](C)O[C@H]3O[C@@H]2[C@H]1O,-0.0174% [at 18.6 µM]

row,SMILES,"fluorescence, % of triamterene"
1,COc1cc([N+](=O)[O-])ccc1N,-0.554%
2,C=C(C)C(=O)OC,0.173%
3,CCCCOC(=O)C(C)OC(=O)CCC (stereo not given),-0.0502%
4,CCC(C)(CCC(C)C)C(=O)[O-].CCC(C)(CCC(C)C)C(=O)[O-].[Zn+2] (stereo not given),0.0326%
5,Nc1ccc(/C=C/c2ccc(N)cc2S(=O)(=O)O)c(S(=O)(=O)O)c1,5.14% [at 46 µM]
6,O=c1cc(O)c(Cl)c[nH]1,-0.0128% [at 46 µM]
7,C=CCOCC(CO)(COCC=C)COCC=C,0.0698%
8,OCCCCCCCl,-0.0228% [at 95.7 µM]
9,CNC(=O)NC,0.0249% [at 95.7 µM]
10,COC(=O)CCC(=O)O,0.0149%
11,C/C=C(\C)C(=O)OCC/C=C\CC,-0.112%
12,CCN(CCC#N)c1ccccc1,-0.0019%
13,Cc1oc(=O)oc1CN1CCN(c2cc3c(cc2F)c(=O)c(C(=O)O)c2n3C(C)S2)CC1 (stereo not given),0.199% [at 46 µM]
14,Cc1ccccc1OCC1CO1 (stereo not given),-0.0662%
15,NC(=O)C1(N2CCCCC2)CCN(CCCC(=O)c2ccc(F)cc2)CC1,-0.0031% [at 46 µM]
16,CCCO,0.0806%
17,C=CCOCC(O)CCl (stereo not given),0.215%
18,NS(=O)(=O)c1ccc(Cl)c(S(N)(=O)=O)c1,-0.0461% [at 46 µM]
19,COCCOCCOCCOC,-0.107%
20,CC(C)C(=O)c1ccccc1,0.188%

# — PubChem BioAssay (Tox21)
